Measured values taken from PubChem BioAssay AID504369 (National Center for Advancing Translational Sciences (NCATS), 2011).
Calls of active or inactive are those of the source. The rule behind the calls is not given here.

Assay: Counterscreen for Identifying a Potential Treatment of Ataxia-Telangiectasia: SAR for Probe
Conditions: cell-free AlphaLISA pKAP1 detection artifact counterscreen; series mostly up to 154 µM
Description: NIH Chemical Genomics Center [NCGC] NIH Molecular Libraries Probe Centers Network [MLPCN] MLPCN Grant: MH089030-01 Assay Submitter (PI): Wei Zheng and Yosef Shiloh Ataxia-telangiectasia (A-T) is a devastating and progressive disease for which, there is no cure. Although A-T is a multisystem disease, it is stereotyped characterized by its neurological symptoms such as truncal ataxia, due to cerebellar cortical degeneration of the Purkinje and granule cells. Other symptoms of A-T are telangiectasias (dilated blood vessels), primary immunodeficiency, marked sensitivity to ionizing radiation (IR), chromosomal instability and predisposition to cancer. The underlying genetic cause of A-T is null mutations in the ATM (A-T mutated) gene. ATM is a nuclear serine/threonine kinase that functions as a master regulator of the cellular responses to double strand breaks (DSBs) in the DNA. Upon activation by DSBs, ATM phosphorylates a plethora of downstream targets, including KAP-1 on Ser82452. […] To screen for small molecules that will compensate for the loss of ATM in cells derived from A-T patients, we monitored KAP-1 phosphorylation as a readout for ATM-like activity using an AlphaLISA assay.
qHTS Assay Protocol: 1. […] Readout, EnVision, EnVision plate reader. […] EnVision protocol for 1536-well AlphaScreen read (30ms excitation, 100ms read), about 10 min/plate. […]

| SMILES | outcome |
| --- | --- |
| CC(=O)c1c(O)c(C)c(O)c(Cc2c(O)c3c(c(C(=O)/C=C/c4ccccc4)c2O)OC(C)(C)C=C3)c1O | inactive |
